# From PubChem BioAssay AID1835 (Johns Hopkins Ion Channel Center, 2009)
# Screen size: about 2,400 compounds; about 750 (31%) were called active. This is one part of the list. Unmarked numbers belong to inactive results.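 How the source made its calls: active means median signal gain over dofetilide-blocked control wells reaching their mean plus 3 SD, so readout 1 at least 0; inactive means the rest.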
# Biological target: Voltage-gated inwardly rectifying potassium channel KCNH2 (Homo sapiens) (UniProt Q12809)
# Test: hERG protection against dofetilide inhibition, confirmation, cell-based, thallium flux, duplicate retest, dofetilide IC70 (AID 1835)
# Conditions: hERG cell line, FluxOR thallium flux, dofetilide-blocked; at 10 µM; active compounds read high
# Chain of Voltage-gated inwardly rectifying potassium channel KCNH2 (Homo sapiens) (Q12809 whole entry, looked up): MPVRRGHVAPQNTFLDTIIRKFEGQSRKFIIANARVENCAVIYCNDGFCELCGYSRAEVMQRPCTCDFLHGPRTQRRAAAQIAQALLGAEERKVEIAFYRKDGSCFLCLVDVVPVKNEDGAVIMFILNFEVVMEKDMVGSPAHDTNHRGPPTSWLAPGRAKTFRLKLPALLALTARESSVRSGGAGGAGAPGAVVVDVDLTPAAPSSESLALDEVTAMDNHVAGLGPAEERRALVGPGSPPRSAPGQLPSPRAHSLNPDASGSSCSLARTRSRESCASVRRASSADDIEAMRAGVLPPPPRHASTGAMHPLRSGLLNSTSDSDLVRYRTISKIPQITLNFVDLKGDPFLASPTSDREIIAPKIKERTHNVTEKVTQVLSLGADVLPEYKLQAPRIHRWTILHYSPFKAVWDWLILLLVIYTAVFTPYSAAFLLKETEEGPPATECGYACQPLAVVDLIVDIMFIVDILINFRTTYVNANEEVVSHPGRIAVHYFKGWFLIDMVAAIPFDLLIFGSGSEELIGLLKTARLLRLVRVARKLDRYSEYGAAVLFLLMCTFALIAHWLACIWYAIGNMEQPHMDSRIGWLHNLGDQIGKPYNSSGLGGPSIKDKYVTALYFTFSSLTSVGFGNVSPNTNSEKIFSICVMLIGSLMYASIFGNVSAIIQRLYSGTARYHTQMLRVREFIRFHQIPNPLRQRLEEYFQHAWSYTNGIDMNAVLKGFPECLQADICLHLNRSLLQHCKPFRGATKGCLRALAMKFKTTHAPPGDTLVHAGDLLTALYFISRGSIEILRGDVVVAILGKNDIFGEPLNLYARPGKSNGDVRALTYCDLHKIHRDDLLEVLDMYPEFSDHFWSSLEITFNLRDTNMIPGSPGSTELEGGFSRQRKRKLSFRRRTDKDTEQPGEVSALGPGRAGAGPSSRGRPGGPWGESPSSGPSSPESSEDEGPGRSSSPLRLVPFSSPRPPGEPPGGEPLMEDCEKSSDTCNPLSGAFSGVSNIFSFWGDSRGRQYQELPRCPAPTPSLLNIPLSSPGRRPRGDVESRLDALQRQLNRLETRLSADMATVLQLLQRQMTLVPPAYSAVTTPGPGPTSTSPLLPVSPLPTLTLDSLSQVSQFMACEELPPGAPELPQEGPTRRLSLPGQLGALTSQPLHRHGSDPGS
row,Structure (SMILES),"activity increase over dofetilide control, less the hit threshold"
1,Cn1c(=S)[nH]c2scc(-c3cccs3)c2c1=O,60% (active)
2,COc1cccc(OCC(=O)NNC(=O)C(=O)Nc2ccc(OC)cc2OC)c1,39% (active)
3,CCOc1ccc(CCNC(=O)Nc2ccccc2C)cc1OCC,-12%
4,Cc1ccc(-n2ncc3c2CCCC3NC(=O)c2csnn2)cc1C (configuration not stated),21% (active)
5,Cc1ccc(NC(=S)c2nc3ccccc3s2)cc1,5% (active)
6,O=C(CNC1CCCCCC1)Nc1ccccc1N1CCOCC1,-12%
7,C/C(CC(=O)Nc1ccccn1)=N\NC(=O)C(=O)Nc1cccc(Cl)c1C,-6%
8,CC1CCC(n2c(=S)[nH]c3ccccc3c2=O)CC1 (configuration not stated),22% (active)
9,COc1ccc2nc(NC(=S)NC(=O)c3ccco3)sc2c1,2% (active)
10,O=C(CSc1ncnc2c1cnn2-c1ccc(Cl)cc1)NCc1ccc2c(c1)OCO2,-2%
11,Nn1c(SCC(=O)Nc2ccccc2F)nnc1C1CCCCC1,-10%
12,COc1cccc(-c2cc(C(F)(F)F)nc(N3CCCCC3)n2)c1,-17%
13,CCOC(=O)CN1N=C(/C=C/c2ccc(OC)cc2)CCC1=O,-25%
14,Cc1ccc(C2c3c(-c4ccccc4O)n[nH]c3C(=O)N2Cc2ccncc2)cc1 (configuration not stated),-3%
15,CC(C)(C)n1nnnc1C(c1cccs1)N1CCN(Cc2ccccc2)CC1 (configuration not stated),-6%
16,Cc1ccccc1NC(=O)C(=O)NNC(=O)COc1ccc2ccccc2c1,48% (active)
17,CC(=O)C1C(=O)c2c(cccc2[N+](=O)[O-])C1=Nc1ccccc1C (configuration not stated),-20%
18,CCC(C)NC(=O)CSc1ncnc2sccc12 (configuration not stated),-7%
19,CCCn1c(SCC(=O)Nc2nc(-c3ccc(OC)cc3)cs2)nc2c1c(=O)n(C)c(=O)n2C,-8%
20,COc1ccc(/C=C2/S/C(=N/N=C3\CC4CCC3(C)C4(C)C)NC2=O)cc1 (configuration not stated),20% (active)
21,O=C(Nc1ccc(Cl)c(Cl)c1)Nc1nnc(CSc2ccccc2)s1,-10%
22,O=c1c2ccc(Cl)cc2nc(-c2cccc(C(F)(F)F)c2)n1O,94% (active)
23,O=C(O)Cc1ccc(NC(=O)C2CC=CCC2C(=O)O)cc1 (configuration not stated),-14%
24,COc1ccc(C(=O)NNC(=O)C(=O)Nc2cccc3ccccc23)cc1,51% (active)
25,O=C(CC1NCCNC1=O)Nc1ccc([N+](=O)[O-])cc1 (configuration not stated),-17%
26,COC(=O)c1c(NC(=O)C2CC=CCC2C(=O)O)sc(C)c1C (configuration not stated),-13%
27,Cc1ccc(-c2nnn(CC(=O)N(CC3CCCO3)C(C(=O)NC3CCCC3)c3ccc(O)cc3)n2)o1 (configuration not stated),-7%
